# Source: ChEMBL document CHEMBL1157539, “Thousands of chemical starting points for antimalarial lead identification” (Nature, 2010)
# Legend:
# Assay type in all cases: functional
# Plasmodium falciparum [1] = test: GSK_TCMDC: Inhibition of Plasmodium falciparum 3D7 in whole red blood cells, using parasite LDH activity as an index of growth. Test compounds present at 2uM
# Plasmodium falciparum [2] = test: GSK_TCMDC: Inhibition of Plasmodium falciparum Dd2 in whole red blood cells, using parasite LDH activity as an index of growth. Test compounds present at 2uM
# HepG2 = test: GSK_TCMDC: Percent inhibition of human HepG2 cell line. Test compounds present at 10uM.
Compound,Inhibition (Plasmodium falciparum [1]) [%],Inhibition (Plasmodium falciparum [2]) [%],Inhibition (HepG2) [%]
O=c1cc(NCCCNCc2cc(C(F)(F)F)ccc2Cl)[nH]c2ccccc12,90,20,25
Br.CCCOc1ccc(CCCON2C(N)=NC(N)=NC2(C)C)cc1,95,94,65
Cc1nnc2sc(-c3cccc(NC(=O)c4ccc(N5CCCCC5)c([N+](=O)[O-])c4)c3)nn12,87,20,3
Cc1cccc2nc(-c3cccc(-c4ccc(C(=O)NCc5nccn5C)cc4)c3)[nH]c12,100,9,18
COc1ccc2nccc([C@@H](O)CN3CCC(NC(=O)c4ccc(Cl)c([N+](=O)[O-])c4)CC3)c2c1,88,43,14
O=C(Nc1ccc(Cl)cc1)c1cccc(CN2CCCN(Cc3cccc(O)c3)CC2)c1.O=C(O)C(F)(F)F,98,43,14
Cc1nc(-c2cccc(Nc3nccc(NCC(O)c4cccc(F)c4)n3)c2)cs1 (stereo not drawn),98,59,39
CCOc1cc(N)c2nc3ccc([N+](=O)[O-])cc3cc2c1,100,78,73
Cc1cc(=O)[nH]c(-n2nc(C)cc2NC(=O)CC(c2ccccc2)c2ccccc2)n1,90,62,42
COc1ccc(NC(=O)CCNc2cc(C)nc(NCc3ccccc3C)n2)cc1.O=C(O)C(F)(F)F,94,61,7
CN(C)c1ccc(CN2CCC(NC(=O)c3ccc(-c4cccc(F)c4)s3)CC2)cc1.O=C(O)C(F)(F)F,91,18,55
